# Screens (PubChem BioAssay)
# The list is not random: actives were taken first. Their share in the collection is about 2.4%.
# POLI inh: inhibitors of human DNA polymerase iota; Q9UNA4; Pol iota fluorescent replication assay, 10 min; Potency, µM (titrated, usually from 115 µM), inactives show top-dose activity, negative = inhibition, actives largely listed as inhibitors; hit rate 1% among 390,000
#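 Pol iota at 10 nM preincubated 15 min with compounds at room temperature; reaction started with fluorescent substrate, 50 nM final. Fluorescence read kinetically at 0 and 10 min; buffer-only wells as negative control.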
# Pol kappa inh-1: DNA polymerase kappa (human) inhibition; hit rate 0.53% among 400,000; purified Pol kappa, fluorescent DNA synthesis assay, 10 min; Q9UBT6; Potency, µM (series often up to 107 µM), without a hit: top-dose activity, negative = inhibition, hits mostly inhibitors; AID 588579; also: % is scaled to controls: 0 for no effect and ±100 for the full control effect
#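 Here, compound and 10 nM enzyme are combined for 15 min at room temperature; adding 50 nM substrate (final) starts DNA synthesis, tracked by fluorescence at 0 and 10 min against buffer-only wells.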
# WRN inhibitor: WRN helicase (human) inhibition. Q14191. WRN helicase unwinding, fluorescent forked duplex, kinetic. hit rate 0.46% among 360,000. Potency, µM (titrated, usually from 114 µM), without a hit: at the top dose activity change, negative = inhibition, actives largely listed as inhibitors; also: % is scaled to controls: 0 for no effect and ±100 for the full control effect; nearly all actives have a fitted effect of over 55% in size
#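 WRN at 20 nM final preincubated with compound 15 min at room temperature; reaction started with 100 nM fluorophore/quencher forked duplex oligonucleotide and 2 mM ATP final. Unwinding followed kinetically by red fluorescence (ex 525, em 598 nm).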
# POLB inh: inhibitors of human DNA polymerase beta. Pol beta primer extension/strand displacement, fluorescence kinetic. Potency, µM (top dose mostly 114 µM), inactives show top-dose activity change, negative = inhibition, actives largely listed as inhibitors. hit rate 1.3% among 340,000; also: % is scaled to controls: 0 for no effect and ±100 for the full control effect
#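 Pol beta (10 nM) was preincubated with compound for 15 min at room temperature. The reaction was then started with 50 nM substrate and read immediately and after a further 10 min at room temperature.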
# FEN1 inh: human FEN1 inhibition; P39748; Recombinant FEN1 flap cleavage, fluorescence, 15 min; Potency, µM (titrated, usually from 114 µM), inactives show at the highest dose activity change, negative = inhibition, actives largely listed as inhibitors; hit rate 0.35% among 390,000; also: % is scaled to controls: 0 for no effect and ±100 for the full control effect; nearly all actives have a fitted effect of over 65% in size
# Target sequence (P39748 whole entry, looked up): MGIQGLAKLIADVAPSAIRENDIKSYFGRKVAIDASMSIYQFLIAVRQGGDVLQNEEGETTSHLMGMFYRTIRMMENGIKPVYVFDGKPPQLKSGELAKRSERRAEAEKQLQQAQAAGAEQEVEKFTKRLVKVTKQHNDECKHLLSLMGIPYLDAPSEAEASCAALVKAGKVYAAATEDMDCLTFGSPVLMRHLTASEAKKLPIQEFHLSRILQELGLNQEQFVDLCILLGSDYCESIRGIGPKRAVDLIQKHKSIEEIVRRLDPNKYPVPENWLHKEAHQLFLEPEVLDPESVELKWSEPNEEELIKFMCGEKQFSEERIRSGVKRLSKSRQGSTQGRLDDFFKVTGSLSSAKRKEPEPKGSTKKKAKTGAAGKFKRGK
#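 Steps: FEN1 (10 nM) dispensed; compound added by pin tool; 15 min at room temperature; substrate added to 50 nM final; reads at 0 min and 15 min; data normalized and fitted (four-parameter Hill).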
# Pol eta inh-1: blocks human DNA polymerase eta activity; Q9Y253; recombinant Pol eta, fluorescent DNA replication assay; Potency, µM (titrated, usually from 114 µM), without a hit: at the highest dose activity change, negative = inhibition, most hits filed as inhibitors; hit rate 1.2% among 390,000; AID 588591; also: % is scaled to controls: 0 for no effect and ±100 for the full control effect
#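 Pol eta at 10 nM preincubated with compounds 15 min at room temperature; reaction started with fluorescent substrate (50 nM final) and read kinetically at 0 and 10 min.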
# Pol kappa inh-2: Pol kappa (human) inhibition, cherry-pick confirmation; purified Pol-kappa, fluorescent strand-displacement substrate; shares compounds with Pol eta inh-1; AID 720501; Potency, µM, usual class: inhibitors; hit rate 76% among 920
# Pol eta inh-2: confirmation of human DNA polymerase eta inhibitors; shares compounds with Pol eta inh-1; Pol eta primer extension, TAMRA/BHQ fluorescence, 10 min; Potency, µM, actives largely listed as inhibitors; hit rate 64% among 2,600; AID 720502
# Active calls of the source: *; u = inconclusive; x = no result given; ! = not active in a repeat; [ ] = dose if it differs, or a comment. Calls follow the shape of the dose curve; as a rule, active = well fitted curve in the direction sought with a large enough effect; inconclusive = small, poorly fitted or top-dose-only effect, or another doubt; inactive = no such curve, though single readings can be large; an effect the other way counts as inactive or inconclusive. Potency is read from the fitted curve at half-maximal effect.
SMILES,POLI inh,Pol kappa inh-1,WRN inhibitor,POLB inh,FEN1 inh,Pol eta inh-1,Pol kappa inh-2,Pol eta inh-2
Cc1c(Cl)cnc(NC(=O)COC(=O)[C@H](C)NC(=O)c2ccccc2)c1Cl,u,-27%,-12%[11.6 µM],x,7%,50µM*,u,u
O=C(CCN1C(=O)/C(=C/c2cccs2)SC1=S)Nc1ccc(C(=O)O)cc1,u,-4%,-3%[11.6 µM],32µM*,u,45µM*,75*,x
COc1cc(-c2cc(=O)c3c(O)c(OC)c(OC)cc3o2)cc(OC)c1O,u,79µM*,u,28µM*,-32%,22µM*,x,67*
CCC(=O)OC1(C)C(=O)C=C2C=C(CCCC(=O)OC)OC=C2C1=O (stereo not drawn),u,u,-16%[11.6 µM],x,u,25µM*,x,54*
NC1=NC(=O)/C(=C/c2cn(CCC(=O)O)nc2-c2ccc(Cl)cc2)S1,-17%,-16%,u,30%,-17%,14µM*,17*,x
Cc1cccc(N=C2NC(=O)/C(=C/C=C/c3ccco3)S2)c1,18µM*,u,u,20µM*,u,20µM*,x,u
Cc1cc(C)cc(NC(=O)Cn2nnc(-c3nc(-c4ccncc4)no3)c2N)c1,25%,-6%,x,u,-6%,1%,x,x
CCCC1(C)C(C#N)(C#N)C1(C#N)C#N,x,7%[60.1 µM],x,x,x,x,x,x
O=c1oc(-c2ccc(O)c(O)c2)cc2cc(O)cc(O)c12,28µM*,u,50µM*,x,35µM*,10µM*,u,54*
CC1=C(C#N)C(=O)NC(=O)/C1=C\c1ccc(-c2cc(C)c(C)cc2[N+](=O)[O-])o1,u,u,u,u,-18%,u,u,u
O=C(Nc1ccc(S(=O)(=O)Nc2nccs2)cc1)c1ccc(=O)[nH]c1,u,u,u,50µM*,-26%,20µM*,67*,43*
C=C1C=C(C(F)F)n2ncc(C(=O)NCc3ccc(Cl)cc3Cl)c2N1,17%,6%,x,x,1%,x,x,x
O=C(Nc1ccc2c(c1)C(=O)NC2=O)c1ccccc1,6%,10%,3%,23%,3%,-2%,x,x
O=C(CS(=O)(=O)c1cccc2nsnc12)NCc1ccccc1,14%,-13%[60.1 µM],x,4%,19%,-11%,x,x
O=C(O)c1ccc(COCC(F)(F)C(F)F)o1,-16%,-24%,-13%[57.1 µM],28µM*,-1%,18µM*,x,u
COc1cc2c(C#N)c(N3CCN(C)CC3)nc(N)c2c(N)n1,x,x,x,-6%,x,x,x,x
